Results on nine compounds are retold here after PubChem BioAssay (Tox21).

Results filed as inconclusive are left out. Values without a mark were called inactive. Calls of active or inactive are those of the source. Unless noted, calls follow the shape of the dose curve; as a rule, active = well fitted curve in the direction sought with a large enough effect in the repeat runs; inconclusive = weak or mixed curves; inactive = no such curve, though single readings can be large; an effect the other way counts as inactive or inconclusive.

Assay [1] is described as follows: qHTS assay to identify small molecule agonists of the peroxisome proliferator-activated receptor delta (PPARd) signaling pathway - cell viability counter screen (AID 743211). Also: nearly all actives have a fitted effect of over 55% in size. A digest of the protocol:
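PPARd-bla HEK293H cells (UAS-beta-lactamase reporter) were treated with compounds for 17 h at 37 C. Viability was then read in the same wells by CellTiter-Glo luminescence after 30 min at room temperature.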
(In qHTS, concentration-response curves come from the screen itself.)

The target in assay [2] is Peroxisome proliferator-activated receptor delta (Homo sapiens) (UniProt Q03181). The assay can be described thus: qHTS assay to identify small molecule agonists of the peroxisome proliferator-activated receptor delta (PPARd) signaling pathway (AID 743212; calls by dose curve). A digest of the protocol: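 HEK293H UAS-bla reporter cells, human PPARd system; compounds delivered in DMSO after 5 h plating, then at 37 C. Beta-lactamase FRET read, 2 h RT substrate step.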
Chain of Peroxisome proliferator-activated receptor delta (Homo sapiens) (Q03181 whole entry, looked up): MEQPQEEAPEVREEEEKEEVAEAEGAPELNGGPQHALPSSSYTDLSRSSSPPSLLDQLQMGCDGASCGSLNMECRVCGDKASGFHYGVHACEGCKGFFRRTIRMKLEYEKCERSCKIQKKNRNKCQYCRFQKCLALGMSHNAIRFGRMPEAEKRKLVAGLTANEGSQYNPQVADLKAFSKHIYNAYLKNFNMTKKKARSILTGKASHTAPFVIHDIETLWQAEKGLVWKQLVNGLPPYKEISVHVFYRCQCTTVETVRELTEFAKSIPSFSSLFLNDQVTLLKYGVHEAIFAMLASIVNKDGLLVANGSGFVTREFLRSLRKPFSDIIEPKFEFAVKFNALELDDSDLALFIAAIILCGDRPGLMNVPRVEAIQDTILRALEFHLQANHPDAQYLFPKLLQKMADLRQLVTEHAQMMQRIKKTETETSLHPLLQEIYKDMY

Assay [3] in a line: qHTS assay to identify small molecule antagonists of the peroxisome proliferator-activated receptor delta (PPARd) signaling pathway - cell viability counter screen (AID 743213). Also: nearly all actives have a fitted effect of over 50% in size. The essentials:
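Viability counter-screen, qHTS format: PPARd-bla HEK293H, L165041 300 nM final, 17 h compound exposure at 37 C, CellTiter-Glo luminescence after 30 min RT.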

Assay [4] concerns the target Peroxisome proliferator-activated receptor delta (Homo sapiens) (UniProt Q03181). Nature of the assay: qHTS assay to identify small molecule antagonists of the peroxisome proliferator-activated receptor delta (PPARd) signaling pathway (AID 743215; active = well fitted inhibition curve with a large enough effect in the signal ratio in the repeat runs, not every such curve was filed as active; the % refers to the signal ratio;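 also: cells stimulated with agonist L165041 at 300 nM final during compound exposure; series mostly up to about 62 µM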). A digest of the protocol: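 Read-out is beta-lactamase FRET fluorescence, measured 2 h after substrate addition at room temperature. Beforehand, UAS-bla HEK293H cells carrying the PPARd reporter were exposed to compounds with L165041 at 300 nM final for 17 h at 37 C.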

Assay [5] concerns the target Bile acid receptor (Homo sapiens) (UniProt Q96RI1). The assay can be described thus: qHTS assay to identify small molecule antagonists of the farnesoid-X-receptor (FXR) signaling pathway (AID 743217; active = well fitted inhibition curve with a large enough effect in the signal ratio in the repeat runs, not every such curve was filed as active; the % refers to the signal ratio). A digest of the protocol: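 HEK 293T FXR-UAS-bla, 5000 cells/well; compound + CDCA 50 uM final; 16 h, 37 °C; B/G FRET substrate 2 h RT; fluorescence.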
Assay [6] can be described thus: qHTS assay to identify small molecule agonists of the farnesoid-X-receptor (FXR) signaling pathway - cell viability counter screen (AID 743218). Also: nearly all actives have a fitted effect of over 45% in size. A digest of the protocol: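 HEK 293T FXR-bla cells; 5 h pre-incubation, 16 h compound exposure at 37 C; LiveBLAzer substrate 2 h RT, then CellTiter-Glo 30 min RT, luminescence.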
Assay [7] concerns the target Bile acid receptor (Homo sapiens) (UniProt Q96RI1). The assay can be described thus: qHTS assay to identify small molecule agonists of the farnesoid-X-receptor (FXR) signaling pathway (AID 743220; active = well fitted activation curve with a large enough effect in the signal ratio in the repeat runs, not every such curve was filed as active; the % refers to the signal ratio). A digest of the protocol:
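Beta-lactamase reporter under UAS control in GeneBLAzer FXR HEK 293T cells (5000/well) measured with LiveBLAzer FRET substrate after 2 h at room temperature. Compound exposure lasted 16 h at 37C.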

The target of assay [8] is Vitamin D3 receptor (Homo sapiens) (UniProt P11473). Nature of the assay: qHTS assay to identify small molecule agonists of the vitamin D receptor (VDR) signaling pathway (AID 743222; calls by dose curve). A digest of the protocol: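 VDR-bla cells, 2,000/well; 4 h preincubation 37C; cpd (DMSO) 16 h; LiveBLAzer B/G substrate 2 h RT; fluorescence intensity read.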
Chain of Vitamin D3 receptor (Homo sapiens) (P11473 whole entry, looked up): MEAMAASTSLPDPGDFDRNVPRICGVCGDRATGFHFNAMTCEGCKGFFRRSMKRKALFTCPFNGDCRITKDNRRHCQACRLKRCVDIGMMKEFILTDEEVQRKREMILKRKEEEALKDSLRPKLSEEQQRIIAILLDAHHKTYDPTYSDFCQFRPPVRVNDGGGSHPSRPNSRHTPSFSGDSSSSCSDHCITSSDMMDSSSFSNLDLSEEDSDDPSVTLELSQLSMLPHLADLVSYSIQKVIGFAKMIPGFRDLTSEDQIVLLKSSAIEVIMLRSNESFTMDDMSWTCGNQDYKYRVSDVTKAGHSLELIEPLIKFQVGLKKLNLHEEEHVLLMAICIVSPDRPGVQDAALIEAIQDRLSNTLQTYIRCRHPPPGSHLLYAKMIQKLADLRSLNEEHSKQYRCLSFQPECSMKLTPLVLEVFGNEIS
Assay [9] in a line: qHTS assay to identify small molecule agonists of the vitamin D receptor (VDR) signaling pathway - cell viability counter screen (AID 743224). Also: series mostly up to about 63 µM; nearly all actives have a fitted effect of over 50% in size. The essentials:
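Luminescence from CellTiter-Glo, read after 30 min at room temperature, reports viability of VDR-bla cells treated with compounds for 16 h at 37C in the wells used for the beta-lactamase FRET read.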

A short description of assay [10]: qHTS assay to identify small molecule antagonists of the vitamin D receptor (VDR) signaling pathway - cell viability counter screen (AID 743225). Also: nearly all actives have a fitted effect of over 50% in size. A digest of the protocol: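 VDR-bla HEK 293T cells, 4 h pre-incubation at 37C, then compound plus 1-alpha,25-dihydroxyvitamin D3 (3 nM final) for 16 h. After the beta-lactamase FRET read, CellTiter-Glo was added to the same wells; luminescence after 30 min at room temperature.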

A short description of assay [11]: qHTS assay to identify small molecule agonists of the NFkB signaling pathway - cell viability counter screen (AID 1159515; calls by dose curve; also: series mostly up to about 61 µM; nearly all actives have a fitted effect of over 55% in size). The essentials:
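Luminescence from CellTiter-Glo (30 min, room temperature) gives viability, measured in the same wells as the beta-lactamase reporter read. Cells were NFkB-bla ME-180, 2,000 per well, treated 5 hr with compounds.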

The nature of assay [12]: qHTS assay to identify small molecule agonists of the endoplasmic reticulum stress response signaling pathway (AID 1159516; active = well fitted activation curve with a large enough effect in the signal ratio in the repeat runs, not every such curve was filed as active; the % refers to the signal ratio). The essentials: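 Read-out is beta-lactamase cleavage of a FRET substrate (405 nm excitation; 460 and 530 nm emissions) in ESRE-bla HeLa cells after a 5 hr compound exposure at 37 C. Substrate incubation ran 2 hr at room temperature.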
Assay [13] can be described thus: qHTS assay to identify small molecule agonists of the endoplasmic reticulum stress response signaling pathway - cell viability counter screen (AID 1159517; calls by dose curve;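 also: HeLa cells carrying an ER stress response element beta-lactamase reporter; series mostly up to about 61 µM; nearly all actives have a fitted effect of over 50% in size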). A digest of the protocol:
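Cells, HeLa ESRE-bla; density, 1,500/well; dosing, 5 hr at 37 C, 5% CO2; readout, CellTiter-Glo luminescence after 30 min RT.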

Assay [14] concerns the target Nuclear receptor ROR-gamma (Homo sapiens) (UniProt P51449). The assay can be described thus: qHTS assay to identify small molecule antagonists of the retinoid-related orphan receptor gamma (ROR-gamma) signaling pathway (AID 1159521; also: nearly all actives have a fitted effect of over 50% in size; also: potency is read from the fitted curve at half-maximal effect). The essentials: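 Tet-on RORγ CHO cells carrying a ROR response element–luciferase reporter were pretreated with compounds for 2 h, then induced with 1 uM (final) doxycycline hyclate for 16 h at 37 C. Antagonism was read as decreased ONE-Glo luminescence.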

The nature of assay [15]: qHTS assay to identify small molecule agonists of the AP-1 signaling pathway - cell viability counter screen (AID 1159525; calls by dose curve; also: nearly all actives have a fitted effect of over 55% in size). The essentials:
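Luminescent ATP readout (Cell Titer Glo, 30 min RT), normalised to DMSO and tetra n-octyl ammonium bromide controls. Cells were ME-180 AP-1-bla in 0.5% dialyzed FBS Opti-MEM, with a 5 h, 37 °C compound exposure.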

Assay [16] concerns the target Retinoic acid receptor RXR-alpha (Homo sapiens) (UniProt P19793). The assay can be described thus: qHTS assay to identify small molecule agonists of the RXR signaling pathway (AID 1159527; calls by dose curve; also: nearly all actives have a fitted effect of over 35% in size). The essentials:
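GeneBLAzer RXR-alpha-UAS-bla HEK 293T cells in medium with 2% charcoal-stripped FBS, pre-incubated 5 hr at 37 C, then exposed to compounds 16 hr. Beta-lactamase reporter read by FRET substrate, 2 hr room temperature, 460/530 nm emission.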

Assay [17] in a line: qHTS assay to identify small molecule antagonists of the farnesoid-X-receptor (FXR) signaling pathway - cell viability counter screen (AID 743221; active = well fitted cell-killing curve with a large enough effect in the repeat runs, not every such curve was filed as active; also: nearly all actives have a fitted effect of over 50% in size). A digest of the protocol:
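FXR-UAS-bla HEK 293T cells were treated with test compounds plus chenodeoxycholic acid (50 uM final) for 16 h at 37 C. Cell viability in the same wells was then read as CellTiter-Glo luminescence after 30 min at room temperature.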

The target in assay [18] is Vitamin D3 receptor (Homo sapiens) (UniProt P11473). The assay can be described thus: qHTS assay to identify small molecule antagonists of the vitamin D receptor (VDR) signaling pathway (AID 743223; active = well fitted inhibition curve with a large enough effect in the signal ratio in the repeat runs, not every such curve was filed as active; the % refers to the signal ratio). A digest of the protocol: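 VDR-bla cells were plated, incubated 4 h at 37C, then given compound and 1alpha,25-dihydroxyvitamin D3 (3 nM final). After 16 h at 37C, LiveBLAzer B/G FRET substrate was added for 2 h at room temperature and fluorescence read.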

A short description of assay [19]: qHTS assay to identify small molecule agonists of the AP-1 signaling pathway (AID 1159526; calls by dose curve).
A short description of assay [20]: qHTS assay to identify small molecule antagonists of the retinoid-related orphan receptor gamma (ROR-gamma) signaling pathway - cell viability counter screen (AID 1159520). Also: nearly all actives have a fitted effect of over 50% in size. Also: potency is read from the fitted curve at half-maximal effect. The essentials: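 Cytotoxicity was read from cellular ATP (CellTiter-Glo luminescence) after 16 hr at 37 C with 1 uM doxycycline induction. The inducer was added 2 hr after compound transfer to Tet-on ROR gamma CHO cells.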

Chain of Retinoic acid receptor RXR-alpha (Homo sapiens) (P19793 whole entry, looked up): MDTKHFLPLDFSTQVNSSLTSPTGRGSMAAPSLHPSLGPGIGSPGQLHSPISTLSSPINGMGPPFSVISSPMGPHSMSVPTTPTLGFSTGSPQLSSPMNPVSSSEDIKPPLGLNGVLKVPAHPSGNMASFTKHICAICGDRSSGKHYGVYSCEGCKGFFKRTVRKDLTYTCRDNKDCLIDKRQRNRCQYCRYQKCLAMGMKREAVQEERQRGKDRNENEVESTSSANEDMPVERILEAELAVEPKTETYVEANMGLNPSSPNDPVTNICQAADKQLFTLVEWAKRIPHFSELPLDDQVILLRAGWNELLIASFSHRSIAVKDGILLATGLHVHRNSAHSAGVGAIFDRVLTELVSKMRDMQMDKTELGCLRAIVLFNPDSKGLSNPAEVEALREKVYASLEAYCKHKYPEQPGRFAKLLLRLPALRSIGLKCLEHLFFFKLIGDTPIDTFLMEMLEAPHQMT
Chain of Bile acid receptor (Homo sapiens) (Q96RI1 whole entry, looked up): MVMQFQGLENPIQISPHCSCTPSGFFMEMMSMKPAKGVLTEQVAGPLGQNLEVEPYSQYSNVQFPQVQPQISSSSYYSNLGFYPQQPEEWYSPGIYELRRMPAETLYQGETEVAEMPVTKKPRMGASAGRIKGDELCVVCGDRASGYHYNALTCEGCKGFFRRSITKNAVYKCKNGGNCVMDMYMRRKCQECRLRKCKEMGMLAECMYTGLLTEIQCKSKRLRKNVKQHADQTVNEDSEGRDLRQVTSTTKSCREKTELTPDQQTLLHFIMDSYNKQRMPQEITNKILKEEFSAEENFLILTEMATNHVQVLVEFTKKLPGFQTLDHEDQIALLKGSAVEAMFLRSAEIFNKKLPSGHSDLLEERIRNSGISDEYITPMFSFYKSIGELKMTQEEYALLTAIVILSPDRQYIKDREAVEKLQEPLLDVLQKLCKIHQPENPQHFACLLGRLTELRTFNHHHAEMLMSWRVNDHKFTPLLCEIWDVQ

As for `CCCCCCCCCCCCCCCBr`, the Potency result in assay [1], in [3], in assay [6], in assay [9], in assay [10] and in assay [11] was “inactive” in each case. Moreover, the Potency entry in assay [12], in assay [14], in assay [15] and in assay [16] was “inactive” each time. Also, the outcome in [2], in [4], in assay [5], in assay [7], in [8] and in [13] was inactive.

As to `Cc1ccc2c(ccc3ccccc32)c1`, the Potency entry in [1], in assay [3], in assay [6], in assay [17], in assay [18] and in assay [10] was “inactive” each time. Also, the Potency entry in [11], in assay [12], in assay [14], in [15], in assay [19] and in assay [16] was “inactive” throughout. For the same compound, the call in assay [2], in assay [4], in [7], in assay [8] and in assay [13] was inactive.

Turning to `CCC(=O)OC(C)(C)C1CC=C(C)CC1` (stereo not given), the Potency entry in assay [1], in assay [3], in assay [17], in [9], in [11] and in [12] was “inactive” each time. Further, the Potency result in assay [14], in assay [15] and in assay [19] was “inactive” each time. For the same compound, the compound was classed as inactive in assay [2], in assay [5], in assay [7] and in [13].

On to `CN(C(=O)CCCOc1ccc2[nH]c(=O)ccc2c1)C1CCCCC1`, for which the Potency entry in assay [1], in assay [3], in assay [6], in assay [17], in [9] and in assay [10] was “inactive” throughout. The Potency result in assay [11], in [12], in [20], in assay [14] and in [16] was “inactive” throughout. Besides, the outcome in assay [5], in [7], in [8] and in assay [13] was inactive.

For `CCCC(C)C`, the Potency entry in assay [1], in [17], in assay [18], in assay [9], in assay [10] and in assay [11] was “inactive” in each case. Also, the Potency result in [12], in assay [20], in [14] and in [19] was “inactive” each time. Also, the compound was called inactive in assay [2], in assay [4], in assay [8] and in assay [13].

As for `CC(C)CCCC(C)CCO` (stereo not given), the Potency result in [1], in [3], in assay [6], in [17], in assay [18] and in [10] was “inactive” in each case. For the same compound, the Potency result in assay [11], in assay [12], in assay [20], in [14] and in assay [19] was “inactive” throughout. The outcome in assay [2], in assay [5], in assay [7] and in assay [13] was inactive.

Turning to `Cc1cc(O)ccc1N`, the Potency result in [1], in [6], in assay [10], in [11] and in assay [12] was “inactive” in each case. Besides, the compound was classed as inactive in assay [2], in assay [4], in assay [5] and in assay [13]. For the same compound, the results for the Potency in [20] and in assay [14] were 54.8 µM (active) and 24.5 µM (active), respectively.

With `CC[C@@H]1C[C@H](N(Cc2cc(C(F)(F)F)cc(C(F)(F)F)c2)C(C)=O)c2cc(C(F)(F)F)ccc2N1C(=O)OC(C)C`, the Potency result in assay [1], in assay [6], in assay [17], in [18], in [10] and in assay [11] was “inactive” each time. The Potency result in [12], in assay [14], in [15] and in [19] was “inactive” throughout. The compound was classed as inactive in assay [4], in assay [8] and in assay [13].

On to `CCCCOc1cc(C(=O)OCCN(CC)CC)ccc1N`, for which the Potency result in assay [1], in assay [3], in assay [6], in [17], in assay [18] and in [9] was “inactive” each time. Also, the Potency entry in [10], in assay [11], in assay [12], in assay [20], in assay [14] and in [16] was “inactive” throughout. For the same compound, the call in assay [5], in assay [7], in [8] and in [13] was inactive.
